# In PubChem BioAssay (NCATS):
# Results filed as inconclusive are left out. Values without a mark were called inactive. Calls of active or inactive are those of the source. Calls come from the whole dose curve; as a rule, active = well fitted curve in the direction sought with a large enough effect; inconclusive = small, poorly fitted or top-dose-only effect, or another doubt; inactive = no such curve, though single readings can be large; an effect the other way counts as inactive or inconclusive.
# Target: Rap guanine nucleotide exchange factor 3 (Homo sapiens) (UniProt O95398)
# Sequence (O95398 whole entry, looked up): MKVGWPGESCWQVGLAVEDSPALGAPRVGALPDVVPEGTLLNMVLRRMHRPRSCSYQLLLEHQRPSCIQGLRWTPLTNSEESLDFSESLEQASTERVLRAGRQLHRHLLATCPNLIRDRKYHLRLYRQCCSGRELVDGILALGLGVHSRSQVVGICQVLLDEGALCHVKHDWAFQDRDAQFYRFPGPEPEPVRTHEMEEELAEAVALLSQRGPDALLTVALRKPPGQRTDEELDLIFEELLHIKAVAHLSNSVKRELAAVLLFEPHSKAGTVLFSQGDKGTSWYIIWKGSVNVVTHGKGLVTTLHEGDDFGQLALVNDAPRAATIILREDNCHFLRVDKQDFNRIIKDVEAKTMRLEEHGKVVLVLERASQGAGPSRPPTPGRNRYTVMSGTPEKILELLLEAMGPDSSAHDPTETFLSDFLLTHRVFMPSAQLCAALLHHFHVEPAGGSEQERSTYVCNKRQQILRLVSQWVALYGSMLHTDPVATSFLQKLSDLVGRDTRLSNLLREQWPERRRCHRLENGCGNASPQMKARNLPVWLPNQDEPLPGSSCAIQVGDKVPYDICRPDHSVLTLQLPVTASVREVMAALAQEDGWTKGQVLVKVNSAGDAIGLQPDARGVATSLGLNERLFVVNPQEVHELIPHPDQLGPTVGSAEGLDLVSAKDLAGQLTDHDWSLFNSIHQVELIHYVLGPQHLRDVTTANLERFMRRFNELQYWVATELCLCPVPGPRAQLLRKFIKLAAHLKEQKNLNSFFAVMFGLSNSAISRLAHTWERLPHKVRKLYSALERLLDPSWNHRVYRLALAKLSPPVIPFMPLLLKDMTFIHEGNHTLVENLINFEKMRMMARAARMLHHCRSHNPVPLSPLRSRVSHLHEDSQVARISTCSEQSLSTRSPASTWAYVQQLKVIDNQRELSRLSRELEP
# Experiment: Confirmatory qHTS for antagonist of cAMP-regulated guanine nucleotide exchange factor 3 (EPAC1) (AID 1645880); note: nearly all actives have a fitted effect of over 55% in size; note: potency is the fitted concentration of half-maximal effect;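 for activity, negative = inhibition: plate controls were DMSO only for no effect and full effect of the ATA control for full effect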
# Settings: EPAC1 Rap1B-BODIPY-GDP exchange, fluorescence; series mostly up to 115 µM; activity, negative = inhibition: at the top concentration
# Outline: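 Released BODIPY-GDP fluoresces less than Rap1-bound BODIPY-GDP; the signal is followed at 480/540 nm at 5-min intervals over 30 min, after 5 min at room temperature. Reactions contain 100 nM EPAC1, 250 nM RAP1B-BODIPY-GDP and 50 uM GDP; results are normalized to ATA and DMSO.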
Compound,Potency,"activity, negative = inhibition [%]"
CCCCNC(=O)c1c(N)n(CCCOC)c2nc3ccccc3nc12,84.9 µM (active),–
COC(=O)c1cn(Cc2ccc(F)cc2)c2ccccc12,–,-14.1
CCOC(=O)[C@]12Cc3cc(C)ccc3[C@H]1N(C1CCCCC1)C(=O)c1ccccc12,–,-26.2
O=c1[nH]c(O)c(C=Nc2ccccc2Sc2ccccc2)c(=O)[nH]1,–,2.16
CCOC(=O)[C@]12Cc3ccccc3[C@H]1N(C1CCCCC1)C(=O)c1cc(OC)ccc12,–,-27.3
CCN1C(=O)C(=C/C=C/c2ccco2)C(=O)N(CC)C1=S,–,-29.3
CCOC(=O)[C@]12Cc3cc(OC)ccc3[C@H]1N(Cc1ccccc1)C(=O)c1cc(F)c(F)cc12,–,-25
COC(=O)c1cn(C(=O)c2cccc3ccccc23)c2ccccc12,–,-17.7
CCOC(=O)[C@]12Cc3cc(N(C)C)ccc3[C@H]1N(Cc1ccccc1)C(=O)c1ccccc12,–,-17.2
Cc1c(NS(=O)(=O)c2ccccc2)ccc([N+](=O)[O-])c1Cl,–,-14.6
CCOC(=O)[C@]12Cc3ccc(C)cc3[C@H]1N(C1CCCCC1)C(=O)c1cc(OC)ccc12,–,-28.5
CCOC(=O)[C@]12Cc3cc(C)ccc3[C@H]1N(Cc1ccccc1)C(=O)c1ccccc12,–,-28
CCOC(=O)[C@]12Cc3ccsc3[C@H]1N(Cc1ccccc1)C(=O)c1ccccc12,–,-7.51
Nc1c(C(=O)Nc2ccc(Br)cc2F)sc2nc3c(cc12)N1CCC3CC1,–,-21.1
COc1ccc(CN2C(=O)NC(=O)/C(=C/c3ccc([N+](=O)[O-])s3)C2=O)cc1,9.53 µM (active),–
O=C1NC(=O)N(Cc2ccccc2)C(=O)/C1=C/C=C/c1ccco1,44.7 µM (active),–

# Target: Rap guanine nucleotide exchange factor 3 (Homo sapiens) (UniProt O95398)
# Experiment: Confirmatory qHTS for agonist of cAMP-regulated guanine nucleotide exchange factor 3 (EPAC1) (AID 1645881);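 note: EPAC1 catalysed release of BODIPY-GDP from Rap1B seen as fluorescence loss; 100% = effect of cAMP agonist control; nearly all actives have a fitted effect of over 75% in size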
# Settings: EPAC1 Rap1B BODIPY-GDP exchange fluorescence; series mostly up to 154 µM; activation: at the top concentration
row,Compound,activation [%]
1,CCCCNC(=O)c1c(N)n(CCCOC)c2nc3ccccc3nc12,-10.5
2,COC(=O)c1cn(Cc2ccc(F)cc2)c2ccccc12,26.5
3,CCOC(=O)[C@]12Cc3cc(C)ccc3[C@H]1N(C1CCCCC1)C(=O)c1ccccc12,-4.22
4,O=c1[nH]c(O)c(C=Nc2ccccc2Sc2ccccc2)c(=O)[nH]1,7.94
5,CCOC(=O)[C@]12Cc3ccccc3[C@H]1N(C1CCCCC1)C(=O)c1cc(OC)ccc12,14.4
6,CCN1C(=O)C(=C/C=C/c2ccco2)C(=O)N(CC)C1=S,4.07
7,CCOC(=O)[C@]12Cc3cc(OC)ccc3[C@H]1N(Cc1ccccc1)C(=O)c1cc(F)c(F)cc12,5.59
8,COC(=O)c1cn(C(=O)c2cccc3ccccc23)c2ccccc12,22.4
9,CCOC(=O)[C@]12Cc3cc(N(C)C)ccc3[C@H]1N(Cc1ccccc1)C(=O)c1ccccc12,-1.13
10,Cc1c(NS(=O)(=O)c2ccccc2)ccc([N+](=O)[O-])c1Cl,-2.54
11,CCOC(=O)[C@]12Cc3ccc(C)cc3[C@H]1N(C1CCCCC1)C(=O)c1cc(OC)ccc12,11.6
12,CCOC(=O)[C@]12Cc3cc(C)ccc3[C@H]1N(Cc1ccccc1)C(=O)c1ccccc12,6.36
13,CCOC(=O)[C@]12Cc3ccsc3[C@H]1N(Cc1ccccc1)C(=O)c1ccccc12,13.1
14,Nc1c(C(=O)Nc2ccc(Br)cc2F)sc2nc3c(cc12)N1CCC3CC1,-5.79
15,COc1ccc(CN2C(=O)NC(=O)/C(=C/c3ccc([N+](=O)[O-])s3)C2=O)cc1,-0.992
16,O=C1NC(=O)N(Cc2ccccc2)C(=O)/C1=C/C=C/c1ccco1,5.93
